Source: PubChem BioAssay (several laboratories)
Hits are enriched below; roughly 27% of the tested compounds scored in any of these assays.
EphB4 antag: blocks human EphB4 binding to ephrin-B2; P54760; actives 0.15% (n = 97,000); inhibition, % at 7 µM; AID 720; EphB4 LBD / TNYL-RAW-Alexa532 peptide, fluorescence polarization;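 active = inhibition above the screen-wide mean inhibition plus 3 SD, cut at about 15% in these data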;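 also: 0% = DMSO wells and 100% = excess unlabeled TNYL-RAW peptide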
Target sequence (P54760 whole entry, looked up, the tested form may be a part): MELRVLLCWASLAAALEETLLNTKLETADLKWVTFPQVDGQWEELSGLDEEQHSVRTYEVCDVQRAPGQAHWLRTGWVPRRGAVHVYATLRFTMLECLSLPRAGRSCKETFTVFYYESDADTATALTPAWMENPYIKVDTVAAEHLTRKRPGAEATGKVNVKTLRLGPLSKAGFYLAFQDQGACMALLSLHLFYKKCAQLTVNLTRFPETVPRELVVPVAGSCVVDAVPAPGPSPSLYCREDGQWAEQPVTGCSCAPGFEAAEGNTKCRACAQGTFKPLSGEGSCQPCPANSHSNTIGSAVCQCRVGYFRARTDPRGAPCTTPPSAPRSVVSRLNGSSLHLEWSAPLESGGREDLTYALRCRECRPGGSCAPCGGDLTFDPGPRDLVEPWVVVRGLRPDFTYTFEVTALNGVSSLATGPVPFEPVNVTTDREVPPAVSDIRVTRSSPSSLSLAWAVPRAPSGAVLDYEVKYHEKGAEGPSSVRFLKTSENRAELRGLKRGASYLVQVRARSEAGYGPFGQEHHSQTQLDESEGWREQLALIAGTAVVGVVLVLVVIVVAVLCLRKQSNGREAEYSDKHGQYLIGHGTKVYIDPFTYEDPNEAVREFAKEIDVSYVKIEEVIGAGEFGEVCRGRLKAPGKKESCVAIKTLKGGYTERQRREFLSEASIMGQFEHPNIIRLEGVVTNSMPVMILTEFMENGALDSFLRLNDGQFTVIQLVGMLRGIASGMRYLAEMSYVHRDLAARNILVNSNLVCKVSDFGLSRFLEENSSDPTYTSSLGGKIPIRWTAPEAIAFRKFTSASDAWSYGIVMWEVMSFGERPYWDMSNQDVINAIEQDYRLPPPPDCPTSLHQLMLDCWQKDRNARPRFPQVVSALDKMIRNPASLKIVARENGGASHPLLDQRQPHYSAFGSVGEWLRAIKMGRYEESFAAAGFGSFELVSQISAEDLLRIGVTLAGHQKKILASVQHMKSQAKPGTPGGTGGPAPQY
CYP2C19 inh: inhibitors of human CYP2C19 | inhibition, % at 5 µM | actives 21% (n = 96,000) | P33261 | CYP2C19 Supersomes, luciferin-H EGE luminescence, 30 min;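 active = CYP2C19 inhibition above a set limit at 5 µM in the primary screen, cut at about 50% in these data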;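 also: plate controls were negative control wells for no effect and 2.5 mM tranylcypromine positive control for full effect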
CYP2C9 inhib: inhibitors of human CYP2C9; CYP2C9 Supersomes, luciferin-H conversion, luminescence; inhibition, % at 5 µM; AID 777; actives 20% (n = 96,000); P11712;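 active = blocking of liver enzyme CYP2C9 beyond about 50% at 5 µM, limit read from the data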
CYP2C9 act: activators of human CYP2C9. recombinant CYP2C9, luciferin-H conversion, luminescence; active compounds read high; factor 1 = untreated enzyme, 0 = blocked. activation factor at 5 µM. actives 1.4% (n = 96,000). P11712;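 active = activation factor of 2 or more for CYP2C9 at a 5 µM dose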;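 also: 0 = sulfaphenazole-blocked wells and 1 = vehicle-only wells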
CYP2C19 activ: cytochrome P450 2C19 (human) activation; P33261; recombinant CYP2C19, luciferin-H EGE luminescence; active compounds read high; 0 = fully inhibited enzyme, 1 = untreated enzyme; activation factor at 5 µM; 96,000 tested, under 10 active;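 active = activation factor of at least 2 at 5 µM in the primary screen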;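 also: 0 = wells with 2.5 mM tranylcypromine and 1 = vehicle-only wells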
* hit, by the source's call.

`CC(=O)NC1=NN(C(C)=O)C(C)(CS(=O)(=O)c2ccc(C)c(C)c2)S1` (stereo not drawn) gave EphB4 antag 3, CYP2C19 inh 18, CYP2C9 inhib 5, CYP2C9 act 0.9 and CYP2C19 activ 0.8.
`C=CCNC(=O)COc1ccc(S(=O)(=O)NC2CCCCC2)cc1` gave EphB4 antag -5, CYP2C19 inh 29, CYP2C9 inhib 48, CYP2C9 act 0.5 and CYP2C19 activ 0.7.
For COc1ccc(CC(=O)Nc2ccc(-c3nc4cc(C)ccc4o3)c(O)c2)cc1OC the results were EphB4 antag -6, CYP2C19 inh 4, CYP2C9 inhib 1, CYP2C9 act 1 and CYP2C19 activ 1.
c1ccc(CNc2c3c(nc4ncnn24)CCCC3)nc1 was read as EphB4 antag 3, CYP2C19 inh -3, CYP2C9 inhib -6, CYP2C9 act 1.1 and CYP2C19 activ 1.
Screening O=S(=O)(/N=C(\Sc1ccccc1)c1ccccc1)c1ccc(Cl)cc1 returned EphB4 antag 6, CYP2C19 inh 16, CYP2C9 inhib 62*, CYP2C9 act 0.4 and CYP2C19 activ 0.8.
CCCc1cc(=O)oc2cc3oc(C)c(C)c3cc12 was read as EphB4 antag 2, CYP2C19 inh 72*, CYP2C9 inhib 36, CYP2C9 act 0.6 and CYP2C19 activ 0.3.
`Cc1ccc(C(=O)OCC(=O)Nc2ncc(Cl)cc2Cl)cc1NC(=O)c1ccco1` gave EphB4 antag -7, CYP2C19 inh 92*, CYP2C9 inhib 69*, CYP2C9 act 0.3 and CYP2C19 activ 0.1.
Screening CS(=O)(=O)Nc1ccc(S(=O)(=O)N2CCOCC2)cc1 returned EphB4 antag 4, CYP2C19 inh 3, CYP2C9 inhib 4, CYP2C9 act 1 and CYP2C19 activ 1.
For OC(CNCc1ccccc1)(c1ccc(F)cc1)c1ccc(F)cc1 the results were EphB4 antag 4, CYP2C19 inh 15, CYP2C9 inhib 9, CYP2C9 act 0.9 and CYP2C19 activ 0.9.
For O=C(Nc1ccccc1N1CCOCC1)c1ccc2c(c1)C(=O)N(Cc1ccncc1)C2=O the results were EphB4 antag 3, CYP2C19 inh 79*, CYP2C9 inhib 84*, CYP2C9 act 0.2 and CYP2C19 activ 0.2.
For Cc1sc2nc(CN(Cc3cccs3)C(=O)C3CC3)[nH]c(=O)c2c1C the results were EphB4 antag 1, CYP2C19 inh 97*, CYP2C9 inhib 88*, CYP2C9 act 0.1 and CYP2C19 activ 0.
Screening CCN(CC)c1ccc(NC(=O)c2ccc(Br)o2)cc1 returned CYP2C19 inh 52*, CYP2C9 inhib -9, CYP2C9 act 1.1 and CYP2C19 activ 0.5.
Cc1ccc(O)c(C(=O)c2cnn(C(=O)Cc3csc(C)n3)c2)c1 was read as CYP2C19 inh 28, CYP2C9 inhib 77*, CYP2C9 act 0.2 and CYP2C19 activ 0.7.
`C=CCNC(=O)Nc1ccc(OCC)cc1` gave EphB4 antag -10, CYP2C19 inh -10, CYP2C9 inhib -15, CYP2C9 act 1.1 and CYP2C19 activ 1.1.
Screening c1ccc(-n2ncc3c(NCc4ccccn4)ncnc32)cc1 returned EphB4 antag -4, CYP2C19 inh 42, CYP2C9 inhib 70*, CYP2C9 act 0.3 and CYP2C19 activ 0.6.
Screening COc1ccc(-c2n[nH]c(C(F)(F)F)c2-c2cc3ccccc3o2)c(O)c1 returned EphB4 antag 2, CYP2C19 inh 20, CYP2C9 inhib 90*, CYP2C9 act 0.1 and CYP2C19 activ 0.8.
CC(NC(=O)c1ccccc1Br)c1nnc(SCc2ccc([N+](=O)[O-])cc2)n1C (stereo not drawn) was read as EphB4 antag 0, CYP2C19 inh -7, CYP2C9 inhib -2, CYP2C9 act 1 and CYP2C19 activ 1.1.
COc1ccc(CCNC(=O)Cn2c(=O)oc3ccccc32)cc1OC was read as EphB4 antag 3, CYP2C19 inh 1, CYP2C9 inhib 13, CYP2C9 act 0.9 and CYP2C19 activ 1.
`CCCCCCC(=O)c1c(C)[nH]c(C(=O)OCC)c1C` gave EphB4 antag 7, CYP2C19 inh 25, CYP2C9 inhib 71*, CYP2C9 act 0.3 and CYP2C19 activ 0.8.
For COC(=O)C1CCN(c2cc(=O)n(-c3ccccc3Cl)c(=O)[nH]2)CC1 the results were CYP2C19 inh 2, CYP2C9 inhib 1, CYP2C9 act 1 and CYP2C19 activ 1.
`O=C(Oc1csc(=S)n1C(=O)c1ccccc1)c1ccccc1` gave EphB4 antag -4, CYP2C19 inh -18, CYP2C9 inhib 28, CYP2C9 act 0.7 and CYP2C19 activ 1.2.
